Sampled rows, rich in hits. Any-hit rate of the full collection: about 16%.
DT40 TDP1 no CPT: qHTS for Inhibitors of human tyrosyl-DNA phosphodiesterase 1 (TDP1): qHTS in cells in absence of CPT; hit rate 15% among 420,000; DT40 Tdp1-/- hTDP1 cells, no CPT, ATP luminescence, 48 h; Potency, µM (highest dose often 46.2 µM), inactives show at the highest dose activity change, negative = growth inhibition, usual class: inhibitors; further: potency means the concentration at half of the fitted maximal effect; on the % scale 0 is the no-effect control and ±100 the full control effect; nearly all actives have a fitted effect of over 55% in size
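Stably hTDP1-transfected Tdp1-null chicken DT40 cells were treated with library compounds minus camptothecin and grown for at least 48 hr at 37 °C, after which cellular ATP was quantified by luminescence.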
uPA surface inh: qHTS for Inhibitors of Cell Surface uPA Generation; Potency, µM (top dose mostly 38.3 µM), inactives show at the top dose activity change, negative = inhibition, most hits filed as inhibitors; cell surface uPA generation assay, qHTS; hit rate 0.31% among 330,000; active means well fitted inhibition curve with a large enough effect; inconclusive means small, poorly fitted or top-dose-only effect; inactive means no such curve, though single readings can be large or run the other way; tested in mouse RAW 264.7 cells; further: potency means the concentration at half of the fitted maximal effect; on the % scale 0 is the no-effect control and ±100 the full control effect; nearly all actives have a fitted effect of over 55% in size
miR-21 reporter: qHTS Assay for Modulators of miRNAs and/orActivators of miR-21; 340,000 tested, under 10 active; HeLa miR-21 FLuc reporter, luciferase, 48 h; Potency, µM (highest dose often 38.3 µM), for inactives: at the highest dose activity change, positive = activation, hits mostly activators;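 further: % of control where 0% means no effect; miR-21 action dims this reporter so a rising signal means less miR-21 action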
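Luminescence from a firefly luciferase reporter carrying a miR-21 binding site downstream, stably expressed under a CMV promoter in HeLa cells that make miR-21 endogenously, reports miRNA modulation after 48 h compound exposure up to approximately 40uM final.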
TDP1 cell CPT: qHTS for Inhibitors of human tyrosyl-DNA phosphodiesterase 1 (TDP1): qHTS in cells in presence of CPT; chicken DT40 Tdp1-/-;hTDP1 cells + 20 nM CPT, ATP luminescence, 48 h; Potency, µM (highest dose often 46.2 µM), for inactives: at the highest dose activity change, negative = growth inhibition, most hits filed as inhibitors; hit rate 12% among 420,000; further: potency means the concentration at half of the fitted maximal effect; on the % scale 0 is the no-effect control and ±100 the full control effect; nearly all actives have a fitted effect of over 55% in size
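Cell growth measured by CellTiter-Glo luminescence after a minimum 48 h, 37 C compound exposure with 20 nM CPT in Tdp1-knockout DT40 cells stably expressing hTDP1, seeded 400/well; qHTS titration format.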
TDP1 inh: qHTS Assay for Inhibitors of Tyrosyl-DNA Phosphodiesterase (TDP1) | Potency, µM (doses to about 130 µM), without a hit: at the top dose activity change, negative = inhibition, usual class: inhibitors | hit rate 0.28% among 350,000 | recombinant TDP1, AlphaScreen DNA substrate cleavage | Tyrosyl-DNA phosphodiesterase 1 (Homo sapiens), Q9NUW8; further: potency means the concentration at half of the fitted maximal effect; on the % scale 0 is the no-effect control and ±100 the full control effect; nearly all actives have a fitted effect of over 40% in size
Target sequence (Q9NUW8 whole entry, looked up): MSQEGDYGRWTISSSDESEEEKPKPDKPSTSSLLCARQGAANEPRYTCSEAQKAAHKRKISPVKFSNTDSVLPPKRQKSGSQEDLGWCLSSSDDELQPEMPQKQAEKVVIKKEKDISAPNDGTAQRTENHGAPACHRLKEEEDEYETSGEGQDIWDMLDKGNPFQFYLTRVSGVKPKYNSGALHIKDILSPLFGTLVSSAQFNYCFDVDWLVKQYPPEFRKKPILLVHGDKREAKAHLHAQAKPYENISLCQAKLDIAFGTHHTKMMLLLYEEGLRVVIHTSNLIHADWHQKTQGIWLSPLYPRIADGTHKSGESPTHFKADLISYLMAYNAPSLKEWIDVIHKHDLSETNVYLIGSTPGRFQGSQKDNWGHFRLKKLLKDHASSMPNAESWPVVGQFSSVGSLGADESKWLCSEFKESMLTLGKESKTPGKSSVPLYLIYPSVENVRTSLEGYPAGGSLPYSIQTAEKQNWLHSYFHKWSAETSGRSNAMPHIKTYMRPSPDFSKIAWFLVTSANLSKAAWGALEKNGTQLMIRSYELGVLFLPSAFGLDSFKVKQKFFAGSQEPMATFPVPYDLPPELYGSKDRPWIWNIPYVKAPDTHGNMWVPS
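Recombinant E. coli-expressed Tdp1 (1 nM) preincubated with compound 15 min at RT, then 5'-biotin/3'-phosphotyrosine-FITC DNA substrate (15 nM) added for 5 min. AlphaScreen beads (10 ug/ml) added, 10 min RT; tyrosine-FITC cleavage read as signal loss.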
An asterisk follows results filed as active; ? = inconclusive; . = no result given; [ ] = dose if it differs, or a comment. Unless noted, the call rests on the fitted dose curve; in most records, active means well fitted curve in the direction sought with a large enough effect; inconclusive means small, poorly fitted or top-dose-only effect, or another doubt; inactive means no such curve, though single readings can be large; an effect the other way counts as inactive or inconclusive.

SMILES | DT40 TDP1 no CPT | uPA surface inh | miR-21 reporter | TDP1 cell CPT | TDP1 inh
CC(=O)Nc1nc2ccccc2n1Cc1ccc(Cl)cc1 | ? | -7% | 24% | 23µM* | 7%
COc1ccc(C2=C/C(=C\c3ccccc3OC(C)=O)C(=O)O2)cc1 | 15µM* | 38% | -13% | 21µM* | .
COc1ccccc1C(CNC(=O)c1ccco1)N1CCCC1 (configuration not stated) | 4% | -2% | . | 5% | 0%
CN(Cc1cn(C)nc1-c1cccc(Cl)c1)Cc1nccn1C | ? | -7% | 1% | ? | .
COc1cccc(CSc2nc(-c3ccccc3F)nc3c2Cc2c(CO)cnc(C)c2O3)c1 | 21µM* | . | -1% | ? | -5%
c1coc(CNc2nc3ccccc3n2CCN2CCOCC2)c1 | -15% | 1% | -11% | -5% | 5%
N#Cc1cccc(NC(=O)C2CCN(c3nc(-c4ccc(Cl)cc4)no3)CC2)c1 | 16µM* | . | 25% | 13µM* | 3%
COc1ccc(NC(=O)c2cc3ccccn3n2)cc1 | -6% | 4.5µM* | 4% | -13% | 5%
S=C(Nc1ccc(Cl)cc1)c1nc2ccccc2s1 | 15µM* | 3% | -41% | ? | 8%
Cc1cccc(OCCCC(=O)Nc2ccc(N3CCCCC3)cc2)c1 | -15% | 4% | -1% | -15% | 0%
Cc1c(C)n(Cc2ccccc2)c2ccc(C(=O)NC(C)c3ccccc3)cc12 (configuration not stated) | 16µM* | . | -3% | 16µM* | 8%
Cc1c(C2=CCN(S(=O)(=O)c3ccc(Br)cc3)CC2)c2ccccc2n1C | ? | 5% | 0% | ? | 3%
CC(C)Oc1cc(NC(=O)CS(=O)CC(=O)N(C)C)c(Cl)cc1Cl (configuration not stated) | -12% | -1% | -4% | -1% | 0%
Cc1noc(C)c1-c1nc(CS(=O)(=O)c2ccc(Cl)cc2)no1 | 2% | -2% | -2% | 12% | 6%
Cc1ccc2nc(-c3cc(-c4ccccc4)no3)cn2c1 | -17% | -5% | -26% | 25% | .
COc1ccccc1NS(=O)(=O)c1cc(-c2cc(C)no2)ccc1OC | -14% | -14% | 22% | -13% | 6%
COc1ccc(OC)c(N(CC(=O)NCc2ccccc2)S(=O)(=O)c2ccccc2)c1 | ? | . | -5% | 12µM* | 8%
FC(F)(F)c1cnc(Oc2cccc3ccccc23)c(Cl)c1 | ? | -12% | -5% | -10% | -2%
c1ccc(Nc2c(-c3ccco3)nc3ccccn23)cc1 | 23µM* | 0% | -23% | ? | 3%
COc1c(-c2ccc([N+](=O)[O-])cc2[N+](=O)[O-])c(=O)n(C)c(=O)n1C | -3% | -1% | 0% | -23% | .
COc1ccc(COCC(O)CN2CCN(S(=O)(=O)c3ccc(C(C)C)cc3)CC2)cc1 (configuration not stated) | 21µM* | 0% | . | 26µM* | 0%
C#CCN1C=C(C(=O)OCC)C(C)N(Cc2ccccc2I)S1(=O)=O (configuration not stated) | 8.2µM* | ? | . | 13µM* | -6%[56.1 µM]
CC(C)Cn1c(SCC(=O)N2CCN(C(=O)c3ccco3)CC2)nc2ccccc2c1=O | 11% | 14% | 0% | -19% | 5%
NCCC[C@@H](CC(=O)N[C@@H]1CCNC[C@H]1C(=O)N[C@H](CC(=O)N[C@@H](CCC(=O)O)CC(=O)O)Cc1c[nH]c2ccccc12)NC(=O)C[C@H](CO)NC(=O)[C@@H]1CNCC[C@H]1N | . | . | . | . | 1%
Cc1cc2nc(-c3ccc(OCc4ccccc4)cc3)cc(C(F)(F)F)n2n1 | -29% | . | -5% | -26% | 4%
SMILES | DT40 TDP1 no CPT | uPA surface inh | miR-21 reporter | TDP1 cell CPT | TDP1 inh
COc1ccccc1CNC(=O)C/C(C)=N/NC(=O)COc1ccc(C)cc1Br | 12µM* | 12% | 0% | 12µM* | 4%
Cc1onc(-c2ccccc2)c1C(=O)NNC(=S)NC(=O)/C=C/c1ccccc1 | 18µM* | -6% | 14% | 21µM* | 0%
O=C(Cc1ccccc1)NC(NC(=O)Cc1ccccc1)c1cccc([N+](=O)[O-])c1 | 18µM* | ? | 3% | ? | 5%
CCCc1cc(C(=O)NNC(=S)NC(C)c2ccccc2)cs1 (configuration not stated) | -18% | . | 18% | -17% | 8%
CCOc1ccccc1C(=O)NCc1ccc2c(c1)CCN2C(C)=O | 1.6µM* | . | -4% | 0.92µM* | 1%
CN(C(=O)c1cccc(NC(=O)Cc2ccc(NC(=O)C3CCN(C(=O)C4CCCCC4)CC3)cc2)c1)C1CCCCC1 | ? | -5% | . | ? | .
O=C(NC1CCCCC1)C(c1ccncc1)N(C(=O)c1csnn1)c1ccccc1F (configuration not stated) | -8% | -1% | -3% | 9% | 1%
Cc1cccc(-c2nc(CSCC(=O)NCCc3ccc(Cl)cc3)c(C)o2)c1 | ? | . | 10% | ? | 7%
COc1ccc(C)cc1NC(=O)c1oc2ccc(S(=O)(=O)N(C)C3CCCCC3)cc2c1C | 0% | . | 1% | -3% | 10%
O=C(CSc1nnc(-c2ccc(Cl)s2)o1)N1CCCc2ccccc21 | 16µM* | -8% | -2% | ? | 4%
CSc1ccc(C2Nc3cccc4cccc(c34)N2)cc1 | ? | 3% | -3% | 15µM* | .
O=c1[nH]c(SCCOc2ccccc2F)nc2ccccc12 | 6.5µM* | -2% | -28% | 2% | -7%
COc1ccccc1C(=O)Nc1nc(-c2ccccc2)ns1 | 23µM* | . | -53% | -29% | 2%
Cc1ccc2cccc(OCCCOc3ccccc3F)c2n1 | ? | 8% | -18% | ? | .
COc1ccc(NC(=O)C2COc3ccccc3C2)cc1Cl (configuration not stated) | 16µM* | . | 5% | 18µM* | 5%
COc1ccc(CN2CCC(N3CC(C)OC(C)C3)CC2)c(OC)c1 (configuration not stated) | 0% | 0% | 0% | 7% | .
